Measurements taken from the supplement of paper PMC7156485.
± gives the standard deviation of the averaged measurements.

Experiments:
Settings in all cases: concentration: 10 µM; 24 h
[1] = tested on: HCC1569; experiment: cell number relative to DMSO (% of DMSO); higher = more cells (less growth inhibition / toxicity)
Method in brief: (§1)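 For HCC1569 and TDF cells, compounds at 10 µM were applied for 24 h at 37 °C in triplicate in 384-well plates. Cells were fixed in 3.7% formaldehyde, stained for H1.0 and with DAPI, and imaged at ×10 over six fields per well. The endpoint, H1.0 nuclear intensity or cell number, is shown as percent of the plate control using the median of replicates. Positional effects were smoothed for HCC1569 only.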

[2] = tested on: TDF; experiment: as above
Method in brief: as §1

[3] = tested on: TDF; experiment: H1.0 immunofluorescence intensity relative to DMSO (% of DMSO); higher = stronger H1.0 induction, active = 120 or more
Method in brief: as §1

[4] = tested on: HCC1569; experiment: H1.0 immunofluorescence intensity relative to DMSO (% of DMSO); higher = stronger H1.0 induction, active = 140 or more
Method in brief: as §1
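Wherever H1.0 immunofluorescence intensity relative to DMSO is given: TDF is a line of transformed human dermal fibroblasts of mesenchymal origin.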
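Wherever cell number relative to DMSO is given: TDF denotes transformed human dermal fibroblasts of mesenchymal origin.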

Structure (SMILES)	cell number [1]	cell number [2]	H1.0 immunofluorescence intensity [3]	H1.0 immunofluorescence intensity [4]
Cn1cnc2c(NCc3ccccc3)nc(NCCO)nc21	94.5	107	103 (inactive)	107 (inactive)
CC1(C)OC2CC(=O)OCC23C1CC(=O)C1(C)C3CCC2(C)C(c3ccoc3)OC(=O)C3OC321 (centres undefined) [Limonin]	103	104	92.2 (inactive)	90 (inactive)
O=C(Nc1cccc(-c2ccccc2)c1)OC1CCCCC1 [cyclohexyl [1,1'-biphenyl]-3-ylcarbamate]	105	94.2	93.4 (inactive)	88.6 (inactive)
CCOc1ccccc1OCCNC(C)Cc1ccc(OC)c(S(N)(=O)=O)c1 (centres undefined) [Tamsulosin]	98.8	96.7	97.8 (inactive)	95.4 (inactive)
Cc1nc2c([nH]1)c(=O)n(C)c(=O)n2Cc1ccco1 [Furafylline]	103 ± 5.7	107 ± 11	94.5 (inactive)	103 (inactive)
CCCCCCCCCCCCCCCC(=O)NCC(COP(=O)([O-])OCC[N+](C)(C)C)OCC (racemic) [rac-2-Ethoxy-3-hexadecanamido-1-propylphosphocholine]	96.1	96.3	97.5 (inactive)	104 (inactive)
COC1CC2CCC(C)C(O)(O2)C(=O)C(=O)N2CCCCC2C(=O)OC(C(C)CC2CCC(O)C(OC)C2)CC(=O)C(C)C=C(C)C(O)C(OC)C(=O)C(C)CC(C)C=CC=CC=C1C (centres undefined) [Rapamycin]	96.2 ± 5.5	92.4 ± 8.9	86.7 (inactive)	108 (inactive)
O=[NH+]C=C1C=CN(CN2C=CC(=C[NH+]=O)C=C2)C=C1.[Br-].[Br-] [1,1'-methylenebis(4-(nitrosomethyl)pyridinium) bromide]	105	99	89.7 (inactive)	93.7 (inactive)
C#CCN(C)Cc1ccccc1.Cl [Pargyline hydrochloride]	114	105	91.7 (inactive)	101 (inactive)
CCCCC1C(=O)N(c2ccccc2)N(c2ccccc2)C1=O [Phenylbutazone]	101 ± 1.3	106 ± 10	93.7 (inactive)	97.5 (inactive)
CS(=O)(=O)CCNCc1ccc(-c2ccc3ncnc(Nc4ccc(OCc5cccc(F)c5)c(Cl)c4)c3c2)o1.Cc1ccc(S(=O)(=O)O)cc1.Cc1ccc(S(=O)(=O)O)cc1 [Lapatinib ditosylate]	88.5	94.3	93.5 (inactive)	110 (inactive)
Cl.Cl.O=S(=O)(NCCNCC=Cc1ccc(Br)cc1)c1cccc2cnccc12 [H-89, Dihydrochloride]	96.6	110	92.7 (inactive)	129 (inactive)
O=c1[nH]c(=O)n(C2CC(O)C(CO)O2)cc1F (centres undefined) [Floxuridine]	81.3	61.1	112 (inactive)	119 (inactive)
COc1ccc(S(=O)(=O)Nc2nc(-c3cccc([N+](=O)[O-])c3)c(CN3CCCCC3)s2)cc1OC	101	98.9	89.5 (inactive)	110 (inactive)
COc1cc2ccccc2cc1C(=O)OC(C)C(=O)NCc1ccc(F)cc1 (centres undefined) [IP3K Inhibitor]	102	107	98.7 (inactive)	115 (inactive)
CCCCCCCCCCCC1N[C@H](C(=O)O)CS1 (stereo partly drawn) [(4R)-2-undecyl-1,3-thiazolidine-4-carboxylic acid]	98.7	105	95.5 (inactive)	96.9 (inactive)
CC(=O)OCC1OC([S-])C(OC(C)=O)C(OC(C)=O)C1OC(C)=O.CCP(CC)CC.[Au+] (centres undefined) [Auranofin]	38	15.4	155 (active)	146 (active)
CC1=C(C)C(=O)C(C(CCCCCC(=O)O)c2ccccc2)=C(C)C1=O (centres undefined) [Seratrodast]	107	104	99.3 (inactive)	82.5 (inactive)
CCCCCC(O)C=CC1C(O)CC(=O)C1CC=CCCCC(=O)O (centres undefined) [Prostaglandin E2]	100 ± 2.4	102 ± 6.3	95.7 (inactive)	100 (inactive)
Cc1cc(=O)oc2cc(O)ccc12 [4-Methylumbelliferone]	103	103	102 (inactive)	94.5 (inactive)
Cl.Cl.c1ccc2c3c([nH]c2c1)C1C2CCC(C4CCCNC42)N1CC3 (centres undefined)	99.8	100	97.2 (inactive)	101 (inactive)
